From PubChem BioAssay (Tox21)
Inconclusive results are not listed. A call without a number means that no potency is given here. Values without a mark were called inactive. The source made the active and inactive calls. Unless noted, calls follow the shape of the dose curve; as a rule, active = well fitted cell-killing curve with a large enough effect in the repeat runs (not every such curve was filed as active); inconclusive = weak or mixed curves, or effect the other way; inactive = no such curve, though single readings can be large or run the other way.

Target: Nuclear receptor subfamily 1 group I member 3 (Homo sapiens) (UniProt Q14994)
Sequence (Q14994 whole entry, looked up): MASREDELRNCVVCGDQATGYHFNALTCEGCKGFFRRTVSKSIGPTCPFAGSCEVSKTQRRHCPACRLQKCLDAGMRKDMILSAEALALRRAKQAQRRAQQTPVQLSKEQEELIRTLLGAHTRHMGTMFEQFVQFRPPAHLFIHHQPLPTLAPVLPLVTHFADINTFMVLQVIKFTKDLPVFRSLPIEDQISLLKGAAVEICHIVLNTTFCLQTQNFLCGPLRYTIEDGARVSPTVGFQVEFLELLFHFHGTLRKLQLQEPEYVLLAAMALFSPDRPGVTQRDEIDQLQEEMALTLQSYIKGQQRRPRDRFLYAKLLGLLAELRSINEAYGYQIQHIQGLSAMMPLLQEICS
Assay: qHTS assay to identify small molecule antagonists of the constitutive androstane receptor (CAR) signaling pathway (AID 1224838; active = well fitted curve in the direction sought with a large enough effect in the repeat runs; an effect the other way counts as inactive or inconclusive; also: nearly all actives have a fitted effect of over 40% in size; also: potency is read from the fitted curve at half-maximal effect)
Conditions: HepG2-CYP2B6-hCAR luciferase, CITCO-stimulated, 24 h; series mostly up to 92.4 µM
In short: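 Read-out: ONE-Glo luciferase luminescence after 30 min at room temperature. HepG2-CYP2B6-hCAR double-stable cells, compounds in 15-point titration plus 50 nM CITCO final, 24 h at 37 C/5% CO2.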
With CC(=O)CCC(C)=O the Potency was “inactive”.
For Cc1ccccc1C(=O)Nc1cccc(OC(C)C)c1, the Potency was “inactive”.
For CCCC(Cn1cncn1)c1ccc(Cl)cc1Cl (configuration not stated), the Potency was “inactive”.
With CCc1ccc(C(=O)NN(C(=O)c2cc(C)cc(C)c2)C(C)(C)C)cc1 the Potency was “inactive”.
With CCO[C@H]1O[C@@H]2OC3(C)CC[C@H]4[C@H](C)CC[C@@H]([C@H]1C)[C@@]24OO3 the Potency was “inactive”.
For c1cc2ccc3cccc4ccc(c1)c2c34, the Potency was “inactive”.
In the case of C#CCOC(C(=O)OCCN(C)C)(c1ccccc1)c1ccccc1, the Potency is reported as “inactive”.
With C/C(=C\c1ccccc1)[N+](=O)[O-] the Potency was 24.3 µM (active).
For CN(C)c1ccc(N(C)C)cc1, the Potency was “inactive”.
With BrCC(Br)C1CCC(Br)C(Br)C1 (configuration not stated) the Potency was “inactive”.
With O=C1c2ccccc2C(=O)C1C(=O)C(c1ccccc1)c1ccccc1 the Potency was “inactive”.
With C=COC(C)=O the Potency was “inactive”.
In the case of CCCCCC[N+](=O)[O-], the Potency is reported as “inactive”.

Target: Nuclear receptor subfamily 1 group I member 3 (Homo sapiens) (UniProt Q14994)
Assay: qHTS assay to identify small molecule agonists of the constitutive androstane receptor (CAR) signaling pathway (AID 1224839; active = well fitted curve in the direction sought with a large enough effect in the repeat runs; an effect the other way counts as inactive or inconclusive; also: nearly all actives have a fitted effect of over 15% in size; also: potency is read from the fitted curve at half-maximal effect;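 as to activation: HepG2 cells stably carrying human CAR and a CYP2B6 luciferase reporter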)
Conditions: HepG2 hCAR CYP2B6-luciferase, agonist mode, 24 h; series mostly up to 92.4 µM
In short: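 HepG2 cells stably expressing hCAR and a CYP2B6-2.2kb luciferase reporter were treated with compounds at 15 concentrations plus 0.75 uM PK11195 (final) for 24 h at 37 C; luminescence was read after ONE-Glo addition.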
In the case of CCCC(Cn1cncn1)c1ccc(Cl)cc1Cl (configuration not stated), the Potency is reported as 61.1 µM (active).
With CCO[C@H]1O[C@@H]2OC3(C)CC[C@H]4[C@H](C)CC[C@@H]([C@H]1C)[C@@]24OO3 the Potency was 4.22 µM (active).
With c1cc2ccc3cccc4ccc(c1)c2c34 the Potency was 36 µM (active).
In the case of CNP(=O)(OC)Oc1ccc(C(C)(C)C)cc1Cl (configuration not stated), the Potency is reported as 48.6 µM (active).
In the case of CN(C)c1ccc(N(C)C)cc1, the Potency is reported as 61.3 µM (active).
In the case of NCCCNCCCN, the Potency is reported as “inactive”.
With C=C(C#N)CCC#N the Potency was “inactive”.
With O=[N+]([O-])C(Br)(CO)CO the Potency was “inactive”.
With CO[C@@H]1[C@H](OC(=O)NC(=O)CCl)CC[C@]2(CO2)[C@H]1[C@@]1(C)O[C@@H]1CC=C(C)C the activation was -1.38% [at 19 µM].
For O=C1c2ccccc2C(=O)C1C(=O)C(c1ccccc1)c1ccccc1, the Potency was “inactive”.
With CN1C(=O)NC(=O)C(C)(C2=CCCCC2)C1=O (configuration not stated) the Potency was “inactive”.
In the case of COc1c(C(C)(C)C)cc([N+](=O)[O-])c(C)c1[N+](=O)[O-], the Potency is reported as 24.1 µM (active).

System: not listed separately
Assay: qHTS assay to identify small molecule antagonists of the estrogen related receptor signaling pathway with the pleiotropic PPARgamma coactivator (PGC) from Tox21 10K library - cell viability counter screen (AID 1224840); also: nearly all actives have a fitted effect of over 40% in size
Conditions: PGC/ERR reporter cells viability, CellTiter-Fluor, 17.5 h; series mostly up to 92.4 µM
In short: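 Fluorescence read-out of CellTiter-Fluor viability reagent, added after cells had been exposed to compound in DMSO for 17.5 h at 37 C; 30 min development at 37 C/5% CO2. Cells: PGC/ERR line, 2,000/well.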
For CC(=O)CCC(C)=O, the Potency was “inactive”.
With Cc1ccccc1C(=O)Nc1cccc(OC(C)C)c1 the Potency was “inactive”.
In the case of CCO[C@H]1O[C@@H]2OC3(C)CC[C@H]4[C@H](C)CC[C@@H]([C@H]1C)[C@@]24OO3, the Potency is reported as “inactive”.
In the case of BrCCCCBr, the Potency is reported as “inactive”.
In the case of c1cc2ccc3cccc4ccc(c1)c2c34, the Potency is reported as “inactive”.
In the case of C[C@@H]1CC[C@H]2[C@@H](C)C(=O)O[C@@H]3O[C@@]4(C)CC[C@@H]1[C@]32OO4, the Potency is reported as “inactive”.
With CC(C)N(CCC(C(N)=O)(c1ccccc1)c1ccccn1)C(C)C (configuration not stated) the Potency was “inactive”.
With c1ccc(C2CC2)c(OCC2=NCCN2)c1 the Potency was “inactive”.
With [O-][Cl+]O the Potency was “inactive”.
With c1ccc(CN2CCNCC2)cc1 the Potency was “inactive”.
For OCCCBr, the Potency was “inactive”.
With CNP(=O)(OC)Oc1ccc(C(C)(C)C)cc1Cl (configuration not stated) the Potency was “inactive”.
With O=C(CBr)Nc1ccc(Cl)cc1C(=O)c1ccccc1F the Potency was “inactive”.
With Brc1ccc(Oc2ccccc2)cc1 the Potency was “inactive”.
In the case of NCCCNCCCN, the Potency is reported as “inactive”.
For BrCC(Br)C1CCC(Br)C(Br)C1 (configuration not stated), the Potency was “inactive”.
In the case of C=C(C#N)CCC#N, the Potency is reported as “inactive”.
With C=CCN1CC[C@]23c4c5ccc(O)c4O[C@H]2C(=O)CC[C@@]3(O)[C@H]1C5 the Potency was “inactive”.
In the case of CCCCCCC#N, the Potency is reported as “inactive”.
With CO[C@@H]1[C@H](OC(=O)NC(=O)CCl)CC[C@]2(CO2)[C@H]1[C@@]1(C)O[C@@H]1CC=C(C)C the viability change, negative = cytotoxic was -8.92% [at 19 µM].
In the case of CN1[C@@H]2CC[C@H]1CC(OC(=O)c1cc(Cl)cc(Cl)c1)C2 (some centres not stated), the Potency is reported as “inactive”.
With C=COC(C)=O the Potency was “inactive”.
In the case of CCCCCC[N+](=O)[O-], the Potency is reported as “inactive”.
In the case of O=C(NC(=O)c1c(F)cccc1F)Nc1ccc(OC(F)(F)C(F)OC(F)(F)F)c(Cl)c1 (configuration not stated), the Potency is reported as “inactive”.
With COc1c(C(C)(C)C)cc([N+](=O)[O-])c(C)c1[N+](=O)[O-] the Potency was “inactive”.

System: not listed separately
Assay: qHTS assay to identify small molecule antagonists of the estrogen related receptor signaling pathway with the pleiotropic PPARgamma coactivator (PGC) from Tox21 10K library (AID 1224841; call rule not given here; also: actives are mostly falling curves and most rising ones were filed inactive; nearly all actives have a fitted effect of over 50% in size; also: potency is read from the fitted curve at half-maximal effect)
Conditions: PGC/ERR reporter cell line, ONE-Glo luciferase, 18 h; series mostly up to 92.4 µM
In short: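 Luminescence read-out (One-Glo luciferase reagent, 30 min at room temperature) from PGC/ERR cells exposed to DMSO-dissolved test compounds for 18 h at 37 C; cells, 2,000 per well, had been preincubated 6 h before compound transfer.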
For CCCC(Cn1cncn1)c1ccc(Cl)cc1Cl (configuration not stated), the Potency was 30.6 µM (active).
With CCc1ccc(C(=O)NN(C(=O)c2cc(C)cc(C)c2)C(C)(C)C)cc1 the Potency was 30.6 µM (active).
With CCO[C@H]1O[C@@H]2OC3(C)CC[C@H]4[C@H](C)CC[C@@H]([C@H]1C)[C@@]24OO3 the Potency was 0.668 µM (active).
With c1cc2ccc3cccc4ccc(c1)c2c34 the Potency was “inactive”.
With C[C@@H]1CC[C@H]2[C@@H](C)C(=O)O[C@@H]3O[C@@]4(C)CC[C@@H]1[C@]32OO4 the Potency was 1.88 µM (active).
In the case of c1ccc(C2CC2)c(OCC2=NCCN2)c1, the Potency is reported as “inactive”.
With Clc1cccc(SC2CCNCC2)n1 the Potency was “inactive”.
With CCCCCCCCCCOC(=O)c1ccccc1C(=O)OCCCCCCCCCC the Potency was “inactive”.
For [O-][Cl+]O, the Potency was “inactive”.
In the case of C/C(=C\c1ccccc1)[N+](=O)[O-], the Potency is reported as 30.6 µM (active).
In the case of CNP(=O)(OC)Oc1ccc(C(C)(C)C)cc1Cl (configuration not stated), the Potency is reported as “inactive”.
In the case of O=C(CBr)Nc1ccc(Cl)cc1C(=O)c1ccccc1F, the Potency is reported as “inactive”.
In the case of Brc1ccc(Oc2ccccc2)cc1, the Potency is reported as “inactive”.
In the case of C=C(C#N)CCC#N, the Potency is reported as “inactive”.
With C=CCN1CC[C@]23c4c5ccc(O)c4O[C@H]2C(=O)CC[C@@]3(O)[C@H]1C5 the Potency was “inactive”.
In the case of O=[N+]([O-])C(Br)(CO)CO, the Potency is reported as “inactive”.
With O=C(NC(=O)c1c(F)cccc1F)Nc1ccc(OC(F)(F)C(F)OC(F)(F)F)c(Cl)c1 (configuration not stated) the Potency was “inactive”.
